# High-throughput results as filed in PubChem.
# TMEM16A act: activates or potentiates the mouse TMEM16A chloride channel | Q8BHY3 | B-score at 10 µM | hit rate 0.3% among 340,000 | HEK293 TMEM16A/YFP-H148Q/I152L, iodide quench fluorescence; stronger effect = lower value;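 active = fluorescence-ratio B-score plate-corrected deviation score at least 3 library SD below zero, with starting fluorescence score within 5 deviations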;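 also: channel opened by trigger with iodide after compound preincubation; score built on the fluorescence ratio of max minus min over baseline; more negative score means more quench and so TMEM16A activation or potentiation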
# PP1 counter: blocks human PP1-alpha phosphatase, a PP5 counter-screen; P62136; purified PP1alpha, OMFP fluorescence; inhibition, % at 6.7 µM; hit rate 0.9% among 320,000; AID 2235;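 active = inhibition above the mean inhibition of all tested compounds plus 3 SD, computed separately for each screening campaign, cut at about 15% in these data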
# Target sequence (P62136 whole entry, looked up): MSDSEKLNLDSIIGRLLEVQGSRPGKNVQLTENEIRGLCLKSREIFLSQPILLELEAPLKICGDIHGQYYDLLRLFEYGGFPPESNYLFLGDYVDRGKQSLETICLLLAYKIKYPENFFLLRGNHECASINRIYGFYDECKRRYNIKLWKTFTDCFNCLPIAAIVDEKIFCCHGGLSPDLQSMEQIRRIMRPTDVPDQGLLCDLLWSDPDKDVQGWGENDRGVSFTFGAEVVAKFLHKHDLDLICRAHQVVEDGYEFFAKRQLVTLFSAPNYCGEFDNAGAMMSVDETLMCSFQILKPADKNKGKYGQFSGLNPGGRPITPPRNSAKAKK
# TMEM16A inh: blocks the mouse calcium-activated chloride channel TMEM16A; Q8BHY3; HEK293 TMEM16A/YFP iodide influx fluorescence, ionomycin; normalized B-score (activity score, 25-100; higher = stronger inhibition) at 10 µM; hit rate 1.2% among 310,000; AID 588511;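 active = ratio plate-corrected score three or more library SD toward inhibition, starting fluorescence score within five deviations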;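 also: score derived from kinetic fluorescence span divided by baseline fluorescence per well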
# PP5 inh: PP5 (human) phosphatase inhibition; inhibition, % at 6.7 µM; purified PP5c, OMFP substrate fluorescence; AID 1987; hit rate 0.18% among 320,000; P53041;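 active = inhibition above the campaign's mean inhibition across all tested compounds plus 3 SD, cut at about 9.5% in these data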;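 also: 0% = DMSO only and 100% = 100 µM cantharidin control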
# PREPL inh: inhibitors of human prolyl oligopeptidase-like enzyme PREPL; recombinant PREPL, fluorescence polarization activity-based probe; Q4J6C6; inhibition, % at 5.96 µM; hit rate 0.68% among 320,000;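 also: 0% = enzyme with DMSO and 100% = wells lacking enzyme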
# DNA FID counter: fluorescent intercalator displacement, NS3 helicase counter-screen. inhibition, % at 7.9 µM. hit rate 0.17% among 290,000. DNA fluorescent intercalator displacement, fluorescence; in the data active = inhibition above about 37%;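 also: 0% = vehicle and 100% = reference compound; higher means more ethidium bromide displaced from hairpin DNA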
# PP1 confirm: confirmation of human PP1 phosphatase inhibitors; shares compounds with PP1 counter; purified PP1alpha, OMFP substrate fluorescence; inhibition, % at 6.7 µM; hit rate 52% among 1,900; AID 2358;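 active = mean PP1 inhibition above a set limit taken from the earlier primary screen, cut at about 15% in these data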
# PP5 inh counter: inhibits human PP5 phosphatase in PP1 counter-screen. shares compounds with PP1 counter. purified PP5c, OMFP fluorescence. inhibition, % at 6.7 µM. hit rate 4% among 1,900;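 active = mean PP5 inhibition over triplicate wells above about 9.5% taken from the earlier PP1 screen, limit read from the data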
# PREPL confirm: confirmation of human PREPL enzyme inhibitors; shares compounds with PREPL inh; AID 2803; inhibition, % at 5.96 µM; recombinant PREPL, fluorescence polarization activity probe; hit rate 67% among 2,000;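 also: 0% = protein with DMSO and 100% = wells lacking protein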
# * hit, by the source's call; i = inactive; · = no result shown. Most compounds without a hit are left out; they make up all but 2.7% or so of the library. Rule as the data show it, unless noted: active = inhibition above about 43%; inactive = the rest.
SMILES,TMEM16A act,PP1 counter,TMEM16A inh,PP5 inh,PREPL inh,DNA FID counter,PP1 confirm,PP5 inh counter,PREPL confirm
Cc1cc2c(s1)c1cnn(CC(=O)NCCc3ccccc3)c(=O)c1n2C,·,20*,i,1,12,-6,11,-2,·
C=C[C@H](Cc1ccccc1)N(Cc1ccccc1)S(=O)(=O)N(Cc1ccccc1)[C@H](C=C)Cc1ccccc1,i,·,·,·,13,·,·,·,·
C#CCOCCOCCOCCNc1nc(N2CCN(C(=O)[C@H]([C@@H](C)CC)n3cc([C@@H](N)Cc4ccc(O)cc4)nn3)CC2)nc(N2CCN(C(=O)[C@H](Cc3cc4ccccc4[nH]3)n3cc([C@@H](N)CC(C)C)nn3)CC2)n1,i,28*,i,0,58*,·,-13,-4,59*
CCc1ccc(NC(=O)C2CCN(c3c(N4CCCC4)c(=O)c3=O)CC2)cc1,i,-8,i,3,14,-29,·,·,·
CCCS(=O)(=O)Nc1ccc(Nc2c3ccccc3nc3ccccc23)c(OC)c1,i,·,·,·,·,·,·,·,·
Cc1cc(C)c(Nc2ncnc(N)n2)c(C)c1,i,-1,i,2,19,-3,·,·,·
CCCCCCCCCCCCCCCC[N+](C)(C)CCN(Cc1ccc(OC)cc1)c1ncccn1,i,69*,i,11*,60*,·,35*,7,63*
C#CCOCCOCCOCCNc1nc(N2CCN(C(=O)CCCCCCCCCCNC(=O)[C@H](CCCCN)n3cc(CCO)nn3)CC2)nc(N2CCN(C(=O)CCCCCCCCCCNC(=O)[C@H](CCCCN)n3cc(C[C@@H](C)CC)nn3)CC2)n1,·,41*,100*,5,45*,·,13,0,55*
O=C(CCCN1C(=O)/C(=C\c2cccs2)SC1=S)Nc1ccc(C(=O)O)cc1,i,-3,i,1,11,-21,·,·,·
C#CCn1cc(/C=N/Nc2nc3ccccc3[nH]2)c2ccccc21,i,22*,i,7,55*,6,24*,2,63*
N#CC1(NC(=O)COc2ccc(S(=O)(=O)N3CCCC3)cc2[N+](=O)[O-])CCCCC1,i,-2,i,3,7,·,·,·,·
CC(C)(C)CN1CCC(Oc2cccc(C(=O)N3CCC[C@H]3CO)c2)CC1,i,0,i,0,8,-1,·,·,·
C#CCOCCOCCOCCNc1nc(N2CCN(C(=O)CCCCCCCCCCNC(=O)[C@@H](CCSC)n3cc(CCO)nn3)CC2)nc(N2CCN(C(=O)CCCCCCCCCCNC(=O)[C@H](CO)n3cc(CCCCCN)nn3)CC2)n1,i,49*,i,2,48*,·,49*,0,49*
c1ccc(-c2nc(NCc3ccco3)c3ccccc3n2)nc1,i,26*,i,1,47*,1,24*,-2,47*
COc1ccc(NS(=O)(=O)c2ccc(N/N=C(\C)c3ccncc3)c([N+](=O)[O-])c2)cc1,i,24*,i,4,58*,-1,16*,6,49*
CN1CCC(N(C)C(=O)c2cc(-c3ccc(F)cc3)nc3ccccc23)CC1,i,·,·,·,0,·,·,·,·
O=C(Nc1ccccc1N1CCCC1)c1cccc(-c2cc3ccccc3oc2=O)c1,i,18*,i,0,45*,-15,19*,-1,32
CC1CN(C(=O)CCC(=O)N2CCCCC2)c2ccccc2O1 (stereo not drawn),i,-2,i,1,2,-12,·,·,·
COc1cccc(CN(C)C(=O)CCN=C2NS(=O)(=O)c3ccccc32)c1,i,·,·,·,5,·,·,·,·
CCCCCCCCCCCCCCCC[n+]1cccc2ccccc21,i,52*,100*,7,56*,15,37*,8,42
CC1CCN(CCCCOc2ccc([N+](=O)[O-])cc2)CC1,i,1,i,5,4,13,·,·,·
O=C1CCCCN1CC(=O)N1CCCC(Nc2ccc(F)cc2)C1 (stereo not drawn),i,1,i,-2,4,-10,·,·,·
NC(=O)CN(c1ccc([N+](=O)[O-])cc1)S(=O)(=O)c1ccccc1,i,-1,i,1,0,-6,·,·,·
C#CCOCCOCCOCCNc1nc(N2CCN(C(=O)C(Cc3ccc(O)cc3)n3cc(C(N)CC(C)C)nn3)CC2)nc(N2CCN(C(=O)C(Cc3cc4ccccc4[nH]3)n3cc(C(N)C(C)CC)nn3)CC2)n1 (stereo not drawn),·,20*,i,3,51*,33,-24,-4,51*
CC1CC(=O)c2c(cc3c(-c4c(O)cc(O)c5c(O)c6c(cc45)OC(C)CC6=O)c(O)cc(O)c3c2O)O1 (stereo not drawn),-20*,70*,i,1,77*,28,48*,2,35
SMILES,TMEM16A act,PP1 counter,TMEM16A inh,PP5 inh,PREPL inh,DNA FID counter,PP1 confirm,PP5 inh counter,PREPL confirm
Cc1c(CCOC(=O)C23CC4CC(CC(C)(C4)C2)C3)sc[n+]1CC(=O)c1ccccc1,i,20*,i,0,48*,8,-7,-5,44*
C#CCOCCOCCOCCNc1nc(N2CCN(C(=O)[C@H](Cc3ccc(O)cc3)n3cc([C@@H](N)C(C)CC)nn3)CC2)nc(N2CCN(C(=O)[C@H](Cc3cc4ccccc4[nH]3)n3cc([C@@H](N)Cc4ccc(O)cc4)nn3)CC2)n1 (stereo partly drawn),·,22*,i,4,53*,·,-10,-1,48*
CCCn1c(CN2CCN(C(=O)OCC)CC2)nc2c1c(=O)n(C)c(=O)n2C,i,55*,i,4,-16,-21,-5,-3,·
Cc1ccc(C)c(Cn2nnc3c(=O)[nH]c(C(=O)NCc4ccco4)nc32)c1,i,19*,i,1,3,-30,4,-5,·
COCC(=O)Nc1nc(-c2ccc(C)cc2)c(C)s1,i,-3,i,2,-13,-20,·,·,·
COc1ccc(-c2c[n+]3c4n2CCCCC4=C(c2ccccc2)C3)cc1,i,18*,i,0,54*,-5,-9,-3,38
CCCCCCCCCCn1c2c(c(=N)c3c1CCC3)CCC2,i,21*,100*,4,44*,15,2,-2,44*
N#CCCC(CCC#N)(CCC#N)c1cc[n+](CCc2ccccn2)cc1,i,-3,i,-1,4,·,·,·,·
